Results filed as inconclusive are left out. Active and inactive are the calls of the source. The calls were made as follows: active = hit-call score of the fitted dose curve at least 0.9, where 1 is the maximum; inconclusive = response in the unintended direction; inactive = score below 0.9.

The results in this text go back to PubChem BioAssay (EPA / NIEHS).

This experiment deals with human Phosphodiesterase 10 (PDE10), PDE10A (gene 10846) (UniProt Q9Y233). Nature of the experiment: NVS_ENZ_hPDE10: NovaScreen (NVS) Enzymatic Assay for human Phosphodiesterase 10 (PDE10) (AID 2283195). The method, then: NVS_ENZ_hPDE10 is a biochemical, single-readout assay that uses extracted gene-proteins in a cell-free assay. Measurements were taken 1 hour after chemical dosing in a 384-well plate.NVS_ENZ_hPDE10 is one of one assay component(s) measured or calculated from the NVS_ENZ_hPDE10 assay. It is designed to make measurements of enzyme activity, a form of enzyme reporter, as detected with fluorescence intensity signals by Fluorescence and electrophoretic mobility shift technology.Data from the assay component NVS_ENZ_hPDE10 was analyzed into 1 assay endpoint. This assay endpoint, NVS_ENZ_hPDE10, was analyzed in the positive analysis fitting direction relative to DMSO as the negative control and baseline of activity. Using a type of enzyme reporter, loss-of-signal activity can be used to understand changes in the enzymatic activity as they relate to the gene PDE10A. Furthermore, this assay endpoint can be referred to as a primary readout, because this assay has produced multiple assay endpoints where this one serves a enzymatic activity function. To generalize the intended target to other relatable targets, this assay endpoint is annotated to the esterase intended target family, where the subfamily is phosphodiesterase.
Chain of human Phosphodiesterase 10 (PDE10), PDE10A (gene 10846) (Q9Y233 whole entry, looked up): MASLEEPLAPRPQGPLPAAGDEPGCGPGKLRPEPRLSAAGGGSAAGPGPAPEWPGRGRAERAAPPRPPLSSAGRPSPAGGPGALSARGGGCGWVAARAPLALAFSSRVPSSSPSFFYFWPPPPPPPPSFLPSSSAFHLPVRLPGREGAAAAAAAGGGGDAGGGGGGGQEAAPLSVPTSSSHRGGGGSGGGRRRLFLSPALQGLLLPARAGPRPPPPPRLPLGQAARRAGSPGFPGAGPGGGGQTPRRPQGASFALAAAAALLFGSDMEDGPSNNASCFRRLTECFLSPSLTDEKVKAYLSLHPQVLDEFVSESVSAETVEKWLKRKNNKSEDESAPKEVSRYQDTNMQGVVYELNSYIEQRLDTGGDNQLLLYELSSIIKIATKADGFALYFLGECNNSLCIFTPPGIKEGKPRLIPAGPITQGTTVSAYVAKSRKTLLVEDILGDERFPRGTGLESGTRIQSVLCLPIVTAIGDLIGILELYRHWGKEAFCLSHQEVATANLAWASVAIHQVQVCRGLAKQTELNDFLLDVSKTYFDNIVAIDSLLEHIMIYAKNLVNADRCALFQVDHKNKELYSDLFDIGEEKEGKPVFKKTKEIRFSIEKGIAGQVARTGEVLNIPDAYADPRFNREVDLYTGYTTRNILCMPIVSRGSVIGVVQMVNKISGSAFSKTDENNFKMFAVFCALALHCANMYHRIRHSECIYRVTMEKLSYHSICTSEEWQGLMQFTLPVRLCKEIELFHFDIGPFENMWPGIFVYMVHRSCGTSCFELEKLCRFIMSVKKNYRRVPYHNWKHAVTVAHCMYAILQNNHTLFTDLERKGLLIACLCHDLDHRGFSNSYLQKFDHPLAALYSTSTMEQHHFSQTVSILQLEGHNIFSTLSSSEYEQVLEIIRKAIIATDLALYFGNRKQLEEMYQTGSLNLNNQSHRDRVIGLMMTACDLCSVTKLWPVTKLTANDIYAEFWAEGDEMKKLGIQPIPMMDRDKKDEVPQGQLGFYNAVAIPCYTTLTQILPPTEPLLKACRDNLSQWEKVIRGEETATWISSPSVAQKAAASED
Binding assays used specific radioligands (tritiated, iodinated) with non-radioactive competitive displacement ligands in agonist or antagonist protocols (as indicated) and various reference compounds and inhibitors to titrate specific binding to receptors and transporters. Most enzyme assays (CYPs, kinases, phosphatases, proteases, HDACs) used recombinant protein and specific substrates (fluorescence mostly, some colorimetric and radioactive) and inhibitors, followed by a biochemical separation of substrate and product. All assays for the biochemical HTS were initially run in duplicate at a single concentration (10 uM for CYP450 assays and 25 uM for all others). Assay-chemical combinations meeting a pre-defined threshold (e.g., 30% inhibition and other criteria defined below) were then run in singleton concentration-response format with maximum concentration of 20 uM for CYPs and 50 uM for all others. Each assay was run with positive and negative controls, and concurrent controls on every plate. The follow-up (secondary) screen tested active chemical-pairs in concentration series, as well as a few additional assays not tested in the primary screen, some selected negative inactives, and several cases re-run in the concentration series for confirmatory purposes.
For the compound `Cn1c(=O)[nH]c2ncn(C)c2c1=O`, the compound was called inactive.
On the same count and under the same terms, under `CCCCCCCCCCc1ccccc1` stands “inactive”.
What is called AC50 is the midpoint of the concentration-response curve, whichever way the signal moves. Consider `CCC(C)C=O` (stereo not drawn), for which the AC50 is 16.2 µM (active).
On to `O=C1CCCC(=O)O1`, for which the compound was called inactive.
Take `C=C(C)C(=O)OCC(C)C`: the compound was called inactive.
Still for that read-out and setting: for `OCCCS` the value was “inactive”.
Turning to `CC(C)(c1cc(Br)c(OCCO)c(Br)c1)c1cc(Br)c(OCCO)c(Br)c1`, the AC50 is 20.2 µM (active).
As to `CCCCCCCCCCCCCCCC[N+](C)(C)CC`, the call was inactive.
As for `O=CN1CCCCC1`, the call was inactive.
The same measure, in the same setting: for `NC(=O)NNC(N)=O` the value was “inactive”; for `CCOC(=O)[C@H](C)O`, “inactive”.
Still for that read-out and setting: for `CC(C)(C)c1n[nH]c(=O)n(N)c1=O` the value was “inactive”; for `Cc1ccc(C2OC[C@@H]3OC(c4ccc(C)cc4)O[C@H]([C@H](O)CO)[C@@H]3O2)cc1` (stereo partly drawn), “inactive”.
Still for that read-out and setting: for `CC1OC1C1CCC2(C)OC2C1` (stereo not drawn) the value was “inactive”.
For the compound `Cc1ccc(N)c([N+](=O)[O-])c1`, the AC50 was 25 µM (active).
On the same count and under the same terms, under `C=C(C)CCO` stands 38.2 µM (active).
Consider `Nc1cccc(C(F)(F)F)c1`, for which the compound was called inactive.
On the same count and under the same terms, for `O=Nc1ccc(O)cc1` the value was “inactive”.
